In the supplement of paper PMC11018630:
Where a name gives a salt, the structure may show the parent alone. ± gives the standard deviation of the averaged measurements.

test system: RDEB dermal fibroblasts EB119; experiment: day of extracellular matrix detachment from plate (days); higher = delayed detachment (less fibrotic matrix); details: compound concentration: 10 uM

Point of comparison: `CCOC(=O)[C@H]1O[C@@H]1C(=O)N[C@@H](CC(C)C)C(=O)NCCC(C)C` [Aloxistatin], “day of extracellular matrix detachment from plate” value 25. Against it:
- CNC(=O)[C@H](Cc1ccccc1)NC(=O)[C@H](CC(C)C)[C@H](CSc1cccs1)C(=O)NO [Batimastat (BB-94)] — lower, 18
- OC(c1cc(C(F)(F)F)nc2c(C(F)(F)F)cccc12)C1CCCCN1 (centres undefined) [Mefloquine HCl] — higher, 39
- C=CC[C@@H]1/C=C(\C)C[C@H](C)C[C@H](OC)[C@H]2O[C@@](O)(C(=O)C(=O)N3CCCC[C@H]3C(=O)O[C@H](/C(C)=C/[C@@H]3CC[C@@H](O)[C@H](OC)C3)[C@H](C)[C@@H](O)CC1=O)[C@H](C)C[C@@H]2OC [Tacrolimus (FK506)] — lower, 20.7 ± 1.1
- O=C1C(O)=C([C@H]2CC[C@H](c3ccc(Cl)cc3)CC2)C(=O)c2ccccc21 [Atovaquone] — within error, 26 ± 1.4
- O=C(O[C@H]1CN2CCC1CC2)N1CCc2ccccc2[C@@H]1c1ccccc1 [Solifenacin succinate] — higher, 33.3 ± 1.1
- C[N+](C)(CCOc1ccccc1)Cc1ccccc1.O=C([O-])c1cc2ccccc2cc1O [Bephenium Hydroxynaphthoate] — within error, 26 ± 1.4
- CSc1ccc2c(c1)N(CCC1CCCCN1C)c1ccccc1S2 (centres undefined) [Thioridazine HCl] — higher, 39
- CC(C)(CO)[C@@H](O)C(=O)NCCCO [D panthenol] — within error, 26 ± 1.4
- CCN(CCO)CCCC(C)Nc1ccnc2cc(Cl)ccc12 (centres undefined) [Hydroxychloroquine Sulfate] — higher, 32
- O=C(O)CCCCCCCC(=O)O [Azelaic acid] — higher, 26.3 ± 1.1
- Cc1cc(/C=C/C#N)cc(C)c1Nc1ccnc(Nc2ccc(C#N)cc2)n1 [Rilpivirine] — higher, 39
- COCCCOc1ccnc(C[S+]([O-])c2nc3ccccc3[nH]2)c1C (centres undefined) [Rebeprazole sodium] — the same, 25
- CCCCCCCCc1ccc(CCC(N)(CO)CO)cc1 [Fingolimod (FTY720) HCl] — within error, 26 ± 1.4
- CCCN(CCC)C(=O)C1=Cc2ccc(-c3ccc(C(=O)N4CCCC4)cc3)cc2N=C(N)C1 [Motolimod (VTX-2337)] — within error, 26 ± 1.4
- CCN(CC)CCCC(C)Nc1ccnc2cc(Cl)ccc12 (centres undefined) [Chloroquine Phosphate] — higher, 35.3 ± 1.1
- Nc1nc(NC2CC2)c2ncn([C@H]3C=C[C@@H](CO)C3)c2n1 [Abacavir sulfate] — higher, 27
- CC(C)[C@H]1C(=O)N[C@@H](CCCNC(=N)N)C(=O)NCC(=O)N[C@@H](CC(=O)O)C(=O)N[C@H](Cc2ccccc2)C(=O)N1C [Cilengitide] — lower, 4
- CN1CCC(COc2cnc(-c3cccc(Cn4nc(-c5cccc(C#N)c5)ccc4=O)c3)nc2)CC1 — lower, 15.5 ± 3.5
